Consider 56 molecules from the supplement of paper PMC12297408.

The assay concerns Plasmodium falciparum NF54/iGP1_RE9H ulg8 stage V gametocytes. In words: gametocyte viability (luciferase signal relative to DMSO control) (% of DMSO control); higher = less gametocytocidal activity, active = 50 or less. The settings on record: exposure time: 72 h. Summed up:
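Compounds from 10 mM DMSO stocks were spotted at nanolitre scale into 96-well plates, and day-12 stage V NF54/iGP1_RE9Hulg8 gametocytes (~2.5% gametocytemia, 3% hematocrit; medium with 0.5% Albumax II) were added to reach 10 µM or 1 µM, one well per concentration. The plates were kept at 37 °C for 72 h. Luminescence was then read on an IVIS Lumina II after mixing 90 µl of culture with 10 µl D-luciferin (30 mg/ml). Viability values are relative to the plate's mean DMSO vehicle signal.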

Counter-ions that a name gives are not always drawn. The whole screen tested about 1,300 compounds, of which about 40 (3%) showed activity. The full list was thinned out, with actives kept by preference. Values without a mark were called inactive.

For the molecule `O=C1NCCN1CCN1CCC(c2cn(-c3ccc(F)cc3)c3ccc(Cl)cc23)CC1` [Sertindole], the gametocyte viability is, setting by setting: (concentration: 1 µM) 97.7; (concentration: 10 µM) 82.3.

Turning to `CCOC(=O)NNc1nncc2ccccc12` [Todralazine hydrochloride], the gametocyte viability was 86.1 (concentration: 1 µM) and 76.5 (concentration: 10 µM).

As to `Cc1ccc(S(=O)(=O)NC(=O)NN2CC3CCCC3C2)cc1` (configuration not stated) [Gliclazide], the gametocyte viability was 91.8 (concentration: 1 µM) and 88.7 (concentration: 10 µM).

`CCC(=O)[C@@]1(C)[C@H](C)C[C@H]2[C@@H]3CCC4=CC(=O)C=C[C@]4(C)[C@H]3[C@@H](O)C[C@@]21C` [Rimexolone]: the gametocyte viability by setting is: (concentration: 1 µM) 89.4; (concentration: 10 µM) 85.3.

For the molecule `CN(Cc1cnc2nc(N)nc(N)c2n1)c1ccc(C(=O)N[C@@H](CCC(=O)O)C(=O)O)cc1` (racemic) [Amethopterin (R,S)], the gametocyte viability reads like this: (concentration: 1 µM) 80.3; (concentration: 10 µM) 83.6.

For `CN(Cc1cnc2nc(N)nc(N)c2n1)c1ccc(C(=O)N[C@@H](CCC(=O)O)C(=O)O)cc1` [Methotrexate], the gametocyte viability is 91.4 (concentration: 1 µM) and 87.9 (concentration: 10 µM).

As to `O=C1c2c(O)ccc(O)c2C(=O)c2c(NCCNCCO)ccc(NCCNCCO)c21` [Mitoxantrone dihydrochloride], the gametocyte viability (concentration: 1 µM) was 86.2 and the gametocyte viability (concentration: 10 µM) is 12.9 (active).

Turning to `CN1CCN(CCCN2c3ccccc3Sc3ccc(C(F)(F)F)cc32)CC1` [Trifluoperazine dihydrochloride], the gametocyte viability runs as follows: (concentration: 1 µM) 82.8; (concentration: 10 µM) 46.8 (active).

Turning to `CC(=O)O[C@H]1C[C@@H]2CC[C@@H]3[C@H](CC[C@@]4(C)[C@H]3C[C@H]([N+]3(C)CCCCC3)[C@@H]4OC(C)=O)[C@@]2(C)C[C@@H]1N1CCCCC1` [Vecuronium bromide], the gametocyte viability is 85.2 (concentration: 1 µM) and 93.1 (concentration: 10 µM).

In the case of `CNC1(C)C2CCC(C2)C1(C)C` (configuration not stated) [Mecamylamine hydrochloride], the gametocyte viability runs as follows: (concentration: 1 µM) 93.8; (concentration: 10 µM) 94.3.

On to `CCCCC1C(=O)N(c2ccccc2)N(c2ccccc2)C1=O` [Phenylbutazone], for which the gametocyte viability by setting is: (concentration: 1 µM) 91; (concentration: 10 µM) 85.4.

Regarding `COc1ccc2[nH]cc(CCNC(C)=O)c2c1` [Melatonin], the gametocyte viability is 80.2 (concentration: 1 µM) and 85.4 (concentration: 10 µM).

As for `C[C@]12CC[C@@H]3c4ccc(O)cc4CC[C@H]3[C@@H]1C[C@@H](O)[C@@H]2O` [Estriol], the gametocyte viability runs as follows: (concentration: 1 µM) 94.6; (concentration: 10 µM) 92.2.

As for `CC1=C(CC(=O)O)c2cc(F)ccc2/C1=C\c1ccc([S+](C)[O-])cc1` (stereo not drawn) [Sulindac], the gametocyte viability is 88.6 (concentration: 1 µM) and 82.7 (concentration: 10 µM).

Consider `CN(C)CCc1c[nH]c2ccc(C[C@H]3COC(=O)N3)cc12` [Zolmitriptan], for which the gametocyte viability by setting is: (concentration: 1 µM) 83.8; (concentration: 10 µM) 81.7.

In the case of `O=C(N/N=C/c1ccc([N+](=O)[O-])o1)c1ccc(O)cc1` [Nifuroxazide], the gametocyte viability is, setting by setting: (concentration: 1 µM) 95.9; (concentration: 10 µM) 30.6 (active).

For the molecule `O=C1[C@H]2CCCC[C@H]2C(=O)N1CCCCN1CCN(c2nsc3ccccc23)CC1` [Perospirone], the gametocyte viability was 64.7 (concentration: 1 µM) and 39.7 (active) (concentration: 10 µM).

As for `COc1cccc2c1C(=O)c1c(O)c3c(c(O)c1C2=O)C[C@@](O)(C(=O)CO)C[C@@H]3O[C@H]1C[C@H](N)[C@H](O)[C@H](C)O1` [Doxorubicin hydrochloride], the gametocyte viability is, setting by setting: (concentration: 1 µM) 64.5; (concentration: 10 µM) 19 (active).

Take `Cc1cc(-n2c(=O)[nH]c(=O)n(C)c2=O)ccc1Oc1ccc(SC(F)(F)F)cc1` [Toltrazuril]: the gametocyte viability is 86.4 (concentration: 1 µM) and 84.2 (concentration: 10 µM).

In the case of `CC(=O)c1ccc2c(c1)N(CCCN1CCC(CCO)CC1)c1ccccc1S2` [Piperacetazine], the gametocyte viability (concentration: 1 µM) was 79.4 and the gametocyte viability (concentration: 10 µM) was 80.8.

With `CSc1ccc2c(c1)C(N1CCN(C)CC1)Cc1ccccc1S2` (configuration not stated) [Methiothepin maleate], the gametocyte viability is, setting by setting: (concentration: 1 µM) 86.1; (concentration: 10 µM) 75.3.

For the molecule `CN(C)CC/C=C1/c2ccccc2COc2ccc(CC(=O)O)cc21` [Olopatadine hydrochloride], the gametocyte viability is 77.9 (concentration: 1 µM) and 86.5 (concentration: 10 µM).

With `COc1cc(C(=O)N2CCOCC2)cc(OC)c1OC` [Trimetozine], the gametocyte viability is 81.7 (concentration: 1 µM) and 80.2 (concentration: 10 µM).

Regarding `C[C@]12CC[C@@H]3c4ccc(O)cc4CC[C@H]3[C@@H]1CCC2=O` [Estrone], the gametocyte viability (concentration: 1 µM) was 99.2 and the gametocyte viability (concentration: 10 µM) was 96.4.

On to `N#Cc1cc(NC(=O)C(=O)O)c(Cl)c(NC(=O)C(=O)O)c1` [Lodoxamide], for which the gametocyte viability is 91.8 (concentration: 1 µM) and 102 (concentration: 10 µM).

Consider `CN1CCCN=C1/C=C/c1cccc(O)c1` [Oxantel pamoate], for which the gametocyte viability (concentration: 1 µM) is 80.4 and the gametocyte viability (concentration: 10 µM) was 87.7.

Regarding `CN(C)CCN(Cc1ccc(Cl)cc1)c1ccccn1` [Chloropyramine hydrochloride], the gametocyte viability (concentration: 1 µM) was 87.4 and the gametocyte viability (concentration: 10 µM) was 90.3.

For the molecule `N=C(N)NCc1cccc(I)c1` [Iobenguane sulfate], the gametocyte viability (concentration: 1 µM) is 99.3 and the gametocyte viability (concentration: 10 µM) is 100.

Take `C#C[C@]1(O)CC[C@H]2[C@@H]3CCC4=CCCC[C@@H]4[C@H]3CC[C@@]21C` [Lynestrenol]: the gametocyte viability reads like this: (concentration: 1 µM) 86; (concentration: 10 µM) 89.2.

With `CCN(CC)CCNC(C(=O)OCCC(C)C)c1ccccc1` (configuration not stated) [Camylofine chlorhydrate], the gametocyte viability runs as follows: (concentration: 1 µM) 79.9; (concentration: 10 µM) 85.5.

Turning to `COCCc1ccc(OCC(O)CNC(C)C)cc1` (racemic) [Metoprolol-(+,-) (+)-tartrate salt], the gametocyte viability (concentration: 1 µM) was 94 and the gametocyte viability (concentration: 10 µM) is 94.

In the case of `CCCCCCNC(=O)n1cc(F)c(=O)[nH]c1=O` [Carmofur], the gametocyte viability reads like this: (concentration: 1 µM) 80.2; (concentration: 10 µM) 76.4.

With `Cc1cccn2c(=O)c(-c3nnn[nH]3)cnc12` [Pemirolast potassium], the gametocyte viability is 80.6 (concentration: 1 µM) and 84.7 (concentration: 10 µM).

For `CCCc1cc(C(N)=S)ccn1` [Prothionamide], the gametocyte viability by setting is: (concentration: 1 µM) 93.7; (concentration: 10 µM) 95.2.

In the case of `CN1CCc2c(c3ccccc3n2Cc2ccccc2)C1` [Mebhydroline 1,5-naphtalenedisulfonate], the gametocyte viability is, setting by setting: (concentration: 1 µM) 88.8; (concentration: 10 µM) 83.3.

For the molecule `Cn1c(=O)c2c(ncn2CC2OCCO2)n(C)c1=O` [Doxofylline], the gametocyte viability (concentration: 1 µM) is 86.6 and the gametocyte viability (concentration: 10 µM) is 86.7.

Consider `COc1cc2nc(N3CCN(C(=O)c4ccco4)CC3)nc(N)c2cc1OC` [Prazosin hydrochloride], for which the gametocyte viability runs as follows: (concentration: 1 µM) 90.8; (concentration: 10 µM) 42.9 (active).

For `CC1(O)CCOC(=O)C1` (configuration not stated) [Mevalonic-D, L acid lactone], the gametocyte viability was 86.7 (concentration: 1 µM) and 93.8 (concentration: 10 µM).

Regarding `C[N+]1(C)CCC(=C(c2ccccc2)c2ccccc2)CC1` [Diphemanil methylsulfate], the gametocyte viability (concentration: 1 µM) was 87 and the gametocyte viability (concentration: 10 µM) was 83.

In the case of `O=c1[nH]c(=O)n(C2CCCO2)cc1F` (configuration not stated) [Tegafur], the gametocyte viability (concentration: 1 µM) was 82.6 and the gametocyte viability (concentration: 10 µM) is 82.6.

Consider `CN1CCC(=C2c3ccccc3CC(=O)c3sccc32)CC1` [Ketotifen fumarate], for which the gametocyte viability was 79.5 (concentration: 1 µM) and 84.2 (concentration: 10 µM).

On to `CC[N+](CC)(CC)CCC(O)(c1ccccc1)C1CCCCC1` (configuration not stated) [Tridihexethyl chloride], for which the gametocyte viability by setting is: (concentration: 1 µM) 95.7; (concentration: 10 µM) 100.

For `CCCCC(O)c1ccccc1` (configuration not stated) [Fenipentol], the gametocyte viability reads like this: (concentration: 1 µM) 82; (concentration: 10 µM) 82.9.

As for `CC(C)(C#N)c1cc(Cn2cncn2)cc(C(C)(C)C#N)c1` [Anastrozole], the gametocyte viability reads like this: (concentration: 1 µM) 77.6; (concentration: 10 µM) 45.8 (active).

For the molecule `COC(=O)C1=C(C)NC(C)=C(C(=O)OC)C1c1ccccc1[N+](=O)[O-]` [Nifedipine], the gametocyte viability runs as follows: (concentration: 1 µM) 91.8; (concentration: 10 µM) 80.7.

Consider `Cc1c(F)c(N2CCNC(C)C2)cc2c1c(=O)c(C(=O)O)cn2C1CC1` (configuration not stated) [Grepafloxacin], for which the gametocyte viability is, setting by setting: (concentration: 1 µM) 93.9; (concentration: 10 µM) 95.3.

As to `C=C1c2c(Cl)ccc(O)c2C(O)=C2C(=O)[C@]3(O)C(O)=C(C(N)=O)C(=O)[C@@H](N(C)C)[C@@H]3[C@@H](O)[C@H]12.O=C(O)c1cc(S(=O)(=O)O)ccc1O` [Meclocycline sulfosalicylate], the gametocyte viability is, setting by setting: (concentration: 1 µM) 80.9; (concentration: 10 µM) 83.5.

For the molecule `NC(=O)N/N=C/c1ccc([N+](=O)[O-])o1` [Nitrofural], the gametocyte viability (concentration: 1 µM) is 90.1 and the gametocyte viability (concentration: 10 µM) is 89.1.

Take `O=C1CC[C@@H](C(=O)N2CSC[C@H]2C(=O)O)N1` [Pidotimod]: the gametocyte viability is, setting by setting: (concentration: 1 µM) 83.8; (concentration: 10 µM) 81.2.

As to `CC(=O)OCC(=O)[C@@]1(O)CC[C@H]2[C@@H]3CCC4=CC(=O)CC[C@]4(C)[C@@]3(F)[C@@H](O)C[C@@]21C` [Fludrocortisone acetate], the gametocyte viability reads like this: (concentration: 1 µM) 79.5; (concentration: 10 µM) 75.8.

As to `NC(=O)c1ccc[n+]([C@@H]2O[C@H](COP(=O)([O-])OP(=O)(O)OC[C@H]3O[C@@H](n4cnc5c(N)ncnc54)[C@H](O)[C@@H]3O)[C@@H](O)[C@H]2O)c1` [Nadide], the gametocyte viability by setting is: (concentration: 1 µM) 85.3; (concentration: 10 µM) 79.3.

`COc1ccccc1N1CCN(CC(O)COc2cccc3ccccc23)CC1` (configuration not stated) [Naftopidil dihydrochloride]: the gametocyte viability is 90.8 (concentration: 1 µM) and 83.2 (concentration: 10 µM).

`CC1c2cccc(O)c2C(O)=C2C(=O)C3(O)C(O)=C(C(N)=O)C(=O)C(N(C)C)C3C(O)C21` (configuration not stated) [Doxycycline hydrochloride]: the gametocyte viability reads like this: (concentration: 1 µM) 94.5; (concentration: 10 µM) 92.2.

As to `C[C@H]1[C@H](NC(=O)/C(=N\OC(C)(C)C(=O)O)c2csc(N)n2)C(=O)N1S(=O)(=O)O` [Aztreonam], the gametocyte viability by setting is: (concentration: 1 µM) 96.9; (concentration: 10 µM) 96.

In the case of `COc1ccc(CCN(C)CCCC(C#N)(c2ccc(OC)c(OC)c2)C(C)C)cc1OC` (configuration not stated) [Verapamil hydrochloride], the gametocyte viability runs as follows: (concentration: 1 µM) 91.8; (concentration: 10 µM) 99.3.

`CC1(C)O[C@@H]2C[C@H]3[C@@H]4C[C@H](F)C5=CC(=O)C=C[C@]5(C)[C@H]4[C@@H](O)C[C@]3(C)[C@]2(C(=O)CO)O1` [Flunisolide]: the gametocyte viability is, setting by setting: (concentration: 1 µM) 87.5; (concentration: 10 µM) 88.9.
